M1 ag = activates the M1 muscarinic receptor; CHO-M1 cells, Fluo-4 calcium fluorescence, agonist mode; active compounds read high; B-score at 10 µM; hit rate 3% among 64,000; AID 626;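 active = fluorescence rise, raw or as B-score row- and column-corrected plate score, outside the 99.7% band of its plate's samples, either direction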
Htt clearance = compounds clearing mutant huntingtin protein; HeLa Exon1htt(103Q)mCFP, aggregate imaging; zero = plate's median compound well; hit rate 0.42% among 47,000; inhibition, % at 1.5 µM;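 active = inhibition of aggregate fluorescence above about 70%, also judged a hit by eye on the cell image, limit read from the data, passing the limit was not always enough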;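 also: cells exposed to compound for three days before fixation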
Autofluor 339 = intrinsic fluorescence of library compounds, ex339/em460 – biochemical, MLSMR library, data from DPM-DC assay, artefact control, profiling panel; compound autofluorescence, ex339/em460 nm, NADH buffer; active compounds read high; 1 = no-compound wells, NADH background; fluorescence fold increase at 10 µM; hit rate 5.5% among 65,000; AID 709;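 active = at 10 µM, mean starting fluorescence two-fold or more over control wells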;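 also: signal is the first read of a kinetic run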
M1 antag = antagonists of rat M1 muscarinic receptor. P08482. hit rate 3.4% among 64,000. B-score at 10 µM. AID 628. CHO-M1 cells, Fluo-4 calcium, ACh EC80 antagonist mode; active compounds read low;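 active = calcium fluorescence response, raw or row-and-column corrected B-score, differing from the plate sample mean either way at a set confidence level, mostly lower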
Target sequence (P08482 whole entry, looked up): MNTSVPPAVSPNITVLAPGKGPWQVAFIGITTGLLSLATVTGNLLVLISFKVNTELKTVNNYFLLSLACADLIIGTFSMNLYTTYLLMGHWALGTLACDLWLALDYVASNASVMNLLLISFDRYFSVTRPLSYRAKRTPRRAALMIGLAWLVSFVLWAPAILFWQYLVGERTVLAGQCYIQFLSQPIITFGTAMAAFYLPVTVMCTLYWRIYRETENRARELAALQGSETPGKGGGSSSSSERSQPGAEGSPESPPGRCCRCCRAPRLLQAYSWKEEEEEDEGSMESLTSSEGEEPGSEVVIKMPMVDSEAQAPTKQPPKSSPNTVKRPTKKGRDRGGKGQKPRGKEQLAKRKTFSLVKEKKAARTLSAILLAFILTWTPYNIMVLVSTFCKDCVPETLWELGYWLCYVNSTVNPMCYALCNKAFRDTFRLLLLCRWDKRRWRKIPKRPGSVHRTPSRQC
Abs 340nm = compounds absorbing at 340 nm; compound absorbance at 340 nm, fold over control; fold change at 10 µM; AID 708; 65,000 tested, under 10 active;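 active = at 10 µM dose, initial 340 nm absorbance at least 2 fold that of control wells; inactive = change under 2 fold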;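 also: initial absorbance extrapolated from kinetic A340 decline of NADH oxidation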
NADH coupling = inhibitors of enzymes used to reach an NAD/NADH endpoint. coupled PK/LDH NADH assays, four targets. AID 774. IC50, µM (titrated, usually from 10 µM), for the others: at the highest dose inhibition. hit rate 0.02% among 65,000;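 active = single-dose screening hits from any of four coupled enzyme assays that gave an IC50 when retested across doses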;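 also: the DPM-DC format reads NADH fluorescence rather than 340 nm absorbance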
M1 antag conf = confirmation of rat M1 muscarinic receptor antagonists; CHO-M1 cells, Fluo-4 calcium, ACh EC80 antagonism; active compounds read low; hit rate 43% among 1,700; shares compounds with M1 antag; calcium response (max-min fluorescence) at 10 µM;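 active = calcium response below the same-plate mean of wells given acetylcholine alone at its 80%-effect dose, minus 3 SD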;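 also: raw fluorescence intensity difference in arbitrary instrument units and not normalized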
mGluR4 antag = acts on human mGluR4 in M1 antagonist selectivity test. hit rate 0.9% among 1,700. shares compounds with M1 antag. CHO-mGluR4 calcium flux, Fluo-4 fluorescence, glutamate EC80; active compounds read low. fluorescence response (max-min) at 10 µM;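 active = fluorescence response below the plate's average for near-maximal glutamate wells, less 3 SD of those wells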;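 also: raw unnormalized fluorescence span taken in the window right after glutamate addition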
* = called active by the depositor; ? = inconclusive; . = no result shown. Sampled rows, rich in hits. Any-hit rate of the full collection: about 9.3%.

SMILES | M1 ag | Htt clearance | Autofluor 339 | M1 antag | Abs 340nm | NADH coupling | M1 antag conf | mGluR4 antag
O=C1C2C3CCCC3=C3CCCC3C2C(=O)N1c1ccccc1 (configuration not stated) | -0.15 | 33 | 1.1 | -3.2* | 1 | 4% | 321* | 195
COc1ccccc1OC(=O)c1cc(Cl)nc2ccccc12 | . | -22 | . | . | . | . | . | .
Cn1c(=O)cc(SCC(=O)N2CCN(C3CCCCC3)CC2)c2ccccc21 | 1.2 | . | 1.4 | -2.8* | 1.1 | 2% | 249* | 222
CCn1c2ccccc2c2nc3cc(OC)c(OC)cc3nc21 | 1.5 | ? | 2.7* | -5.7* | 1.1 | 26% | 462 | 154*
Cc1sc2c(c1C)CN(Cc1ccco1)CN2C(=O)c1ccccc1 | 0.55 | . | 1.1 | -0.21 | 1 | 5% | . | .
CCOC(=O)N1CCC(NC(=O)c2cccc3c2C(=O)N(Cc2cccnc2)C3)CC1 | 0.95 | . | 1.1 | 1.5 | 0.98 | 8% | . | .
CCn1c(=O)cc(SCC(=O)NCCN2CCN(Cc3ccccc3)CC2)c2ccccc21 | 1.3 | -24 | 1.2 | -3.5* | 1 | 2% | 499 | 224
COc1ccccc1N(Cc1cc2cccc(C)c2[nH]c1=O)C(=O)C(C)C | -0.42 | . | 1.2 | -0.1 | 1.1 | 0% | . | .
COc1ccc(-c2cc(C(F)(F)F)nc(N3CCCCC3)n2)cc1OC | -0.55 | -33 | 1.6 | 0.03 | 1.1 | 1% | . | .
O=C(CCCSc1nc2ccccc2s1)Nc1nccs1 | -0.048 | . | 1.1 | -2.7* | 1 | 3% | 620 | 243
CCCCOc1ccc(C(=O)OC2CC(C)N(C)CC2C)cc1 (configuration not stated) | -0.025 | . | 1.1 | -13* | 1 | 1% | 44* | 241
Cc1c(Cl)cccc1N1C(=O)C2ON(c3ccccc3)C(c3cccnc3)C2C1=O (configuration not stated) | 0.32 | . | 1.1 | -2.1* | 1.1 | 3% | 652 | 250
Cc1nnc(SCC(=O)Nc2nccs2)[nH]c1=O | 0.086 | . | 1.1 | -14* | 1.1 | 6% | 587 | 249
C=CCn1c(-c2cccs2)nc2nc3ccccc3nc21 | -0.64 | -95 | 1.4 | 0.029 | 1 | 1% | . | .
CCc1c(C)c(C#N)c2nc3ccccc3n2c1Nc1c(C)n(C)n(-c2ccccc2)c1=O | -0.87 | -2 | 0.69 | -0.26 | 1 | 15% | . | .
O=C(NCCN1CCN(C(=O)c2cccs2)CC1)c1cccs1 | -0.6 | 44 | 1.1 | -2.3* | 1 | 6% | 560 | 234
CCOC(=O)c1cnc(-c2ccccc2)nc1N | -1.7 | 8 | 0.9 | -2.2* | 1.1 | 6% | 714 | 230
O=C(c1cc2ccccc2o1)N1CCN=C1SCc1cccnc1 | -0.87 | . | 1 | -0.1 | 1 | 6% | . | .
Cn1c(=O)c2c(nc(SCCN3CCCCC3)n2Cc2ccc(Cl)cc2)n(C)c1=O | -0.88 | . | 1.1 | -7.8* | 0.99 | 3% | 87* | 248
N#CCCN1CCN(S(=O)(=O)c2ccc(S(=O)(=O)NCc3ccccc3)cc2)CC1 | 0.52 | . | 1.1 | -3.4* | 1 | 4% | 673 | 255
CCOc1ccccc1-c1nc(-c2cc3ccc(C)cc3[nH]c2=O)no1 | 0.81 | . | 1.7 | 0.046 | 1.1 | 12% | . | .
CCc1nnc(NC(=O)CSc2ncc(-c3ccccc3)n2CC)s1 | 0.57 | . | 1.1 | -0.057 | 1 | 7% | . | .
Cc1cccc(C)c1OCCCCc1c(C)n[nH]c1C | 0.14 | -13 | 1.1 | -0.85 | 1 | 4% | . | .
CCOC(=O)c1oc2ccccc2c1CSc1nnnn1-c1ccc(C)cc1 | 0.38 | 15 | 1.1 | 0.76 | 1 | 1% | . | .
Cn1cc(C(=O)NCCN2CCN(c3ccccc3F)CC2)c2c3ccccc3n(C)c2c1=O | -0.16 | . | 3.5* | -4.3* | 1.1 | 11% | 453 | 161
SMILES | M1 ag | Htt clearance | Autofluor 339 | M1 antag | Abs 340nm | NADH coupling | M1 antag conf | mGluR4 antag
CC(OC(=O)C1CCN(S(=O)(=O)c2ccccc2)CC1)C(=O)Nc1ncc(Cl)cc1Cl (configuration not stated) | -1.7 | 4 | 1.1 | -1.3* | 1 | 6% | 668 | 250
CCOC(=O)c1c(NC(=O)c2nc3n(n2)C(C(F)F)CC(C)N3)sc2c1CCCC2 (configuration not stated) | 0.43 | . | 5.1* | -5.7* | 1.1 | 12% | 647 | 238
O=c1c2c(nc3n1CCCCC3)-c1ccccc1CC21CCCC1 | -0.89 | . | 1 | -8.2* | 1 | 7% | 314* | 264
CCC(C)N(C(=O)COC(=O)Cc1n[nH]c(=O)c2ccccc12)C1CCS(=O)(=O)C1 (configuration not stated) | 0.99 | . | 1.1 | -3.6* | 1 | 4% | 641 | 242
COc1ccc(N2C(=O)CCC(C(=O)N3CCCCC3)C2c2ccc(F)cc2)cc1 (configuration not stated) | -0.3 | . | 1.2 | -0.42 | 1 | 3% | . | .
O=C(c1cccs1)N(Cc1nc2sc3c(c2c(=O)[nH]1)CCCC3)C1CCCC1 | -0.9 | . | 1.2 | 0.0076 | 1 | 3% | . | .
COc1ccc(-c2nc(C#N)c(N3CCN(c4ccccc4)CC3)o2)cc1 | 0.72 | -7 | 1.4 | 0.47 | 0.99 | 6% | . | .
NC(=O)C1CCCN(C(=O)c2ccc(Cl)cc2)C1 (configuration not stated) | 0.26 | -61 | 1.1 | -0.95 | 1 | 2% | . | .
Cc1ccc(C(C(=O)NC2CCCC2)N2CCCC(C)C2)cc1 (configuration not stated) | . | -13 | . | . | . | . | . | .
COc1ccc2[nH]c(=O)c(CN(C)C(=O)COc3ccccc3)cc2c1 | 0.017 | . | 3.4* | -9* | 1 | 15% | 665 | 219
CCN(CC(=O)NC(=O)NCc1ccco1)Cc1nc2ccccc2c(=O)[nH]1 | 0.013 | -8 | 1 | 0.067 | 0.98 | 3% | . | .
COC(=O)c1ccc(CN2C(=O)NC3(CCCCC3C)C2=O)o1 (configuration not stated) | -0.27 | . | 1.2 | 0.35 | 1 | 4% | . | .
CC(=O)Nc1ccc(OC(F)(F)C(F)C(F)(F)F)c(NC(C)=O)c1 (configuration not stated) | -0.11 | 66 | 1 | 2.4 | 1 | 5% | . | .
COc1ccc(C2C(C(=O)N3CCCC3)c3cc(OC)c(OC)cc3C(=O)N2C)cc1OC (configuration not stated) | -0.46 | . | 1 | 0.11 | 1.1 | 3% | . | .
CC(=O)C1C(c2ccccc2OC(F)F)NC(=O)NC1(O)C(F)(F)F (configuration not stated) | -0.11 | -71 | 1.1 | -0.22 | 1 | 5% | . | .
O=C(O)C1CCCN1c1ncnc2ccccc12 (configuration not stated) | -0.11 | 28 | 1.1 | 0.86 | 1.1 | 6% | . | .
CCN1CCN(Cc2coc3ccc(C)cc3c2=O)CC1 | 0.012 | . | 1.1 | -0.26 | 1 | 4% | . | .
COc1cc(C)nc(NS(=O)(=O)c2ccc(C)cc2)n1 | 0.92 | . | 1 | -0.06 | 0.97 | 4% | . | .
CCOC(=O)c1ccc2c(c1)nc(C1CCN(S(=O)(=O)c3cccs3)CC1)n2CC | 1.8 | -31 | 1.1 | -2.9* | 0.98 | 6% | 474* | 210
CC(NC(=O)c1ccco1)c1cccc2ccccc12 (configuration not stated) | . | -34 | . | . | . | . | . | .
